Out of some 1,500 compounds screened, about 460 (31%) were called active. About 1% were inconclusive and are not listed.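 Rule for the calls: active = curve reaches 40% activation over neutral controls at an AC40 no higher than the top valid tested concentration; inconclusive = no clear call, values can overlap the other calls; inactive = signal moving opposite to the expected increase, and the rest.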 The list is a sample of the results. Results with a measured potency or affinity are listed apart.
Experiment: activators of glucose-dependent insulin secretion, dose response, cell-based, INS-1E, Gaussia luciferase, luminescence, cherry-pick, set 2 (AID 977607);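 note: 0% = median of the plate neutral control wells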
Details: INS-1E GLuc insulin secretion reporter, 2-3 h, active compounds read high; at 35 µM, 100% = signal doubled over neutral wells unless noted

Max activation, inactive:
Cc1cccc(NCc2ccccc2)c1 -18.2% [at 0.0016 µM, 100% = signal doubled over neutral wells]
Cc1ccc(NCc2cccc(B(O)O)c2)cc1 -34.5%
COc1ccc(/C=N/Nc2nc(-c3ccc(Cl)cc3)cc(C(F)(F)F)n2)c(OC)c1 30.4%
COc1ccccc1C(=O)N/N=C(\C)CC(=O)Nc1ccc2c(c1)OCCO2 15.2% [at 0.005 µM, 100% = signal doubled over neutral wells]
S=C(NCc1ccccc1)Nc1ccc2cn[nH]c2c1 -24.4% [at 0.046 µM, 100% = signal doubled over neutral wells]
CC(Oc1ccccc1Cl)C(=O)Nc1ccc(S(=O)(=O)Nc2nccs2)cc1 (stereo not given) -19.7% [at 0.135 µM, 100% = signal doubled over neutral wells]
CCOc1ncccc1C(=O)Nc1cccc(S(=O)(=O)NC2=NCCC2)c1 -12.4% [at 0.135 µM, 100% = signal doubled over neutral wells]
CCOc1ncccc1C(=O)NCc1ccc(C)cc1 -15% [at 0.046 µM, 100% = signal doubled over neutral wells]
CCOc1ncccc1C(=O)NNC(=O)c1ccccc1-n1cccc1 -7.28% [at 3.8 µM, 100% = signal doubled over neutral wells]
CNC(=O)c1cc(C(=O)c2ccccc2Br)c[nH]1 25.1% [at 0.135 µM, 100% = signal doubled over neutral wells]
COC(=O)CN(c1cccc(C)c1)S(=O)(=O)c1ccccc1 23.2% [at 0.42 µM, 100% = signal doubled over neutral wells]
O=C(Nc1ccc(F)cc1)N1CCCCN2[C@@H](CO)[C@@H](c3ccc(C#Cc4ccccc4)cc3)[C@@H]2C1 21.6% [at 0.0016 µM, 100% = signal doubled over neutral wells]
CCN(CC(=O)Nc1ccccc1OC)C(=O)C1CCCC1 -15.2% [at 3.8 µM, 100% = signal doubled over neutral wells]
O=C1CC(NS(=O)(=O)c2cccs2)CN1c1cccc(F)c1 (stereo not given) -15.9% [at 11 µM, 100% = signal doubled over neutral wells]
C=CCNC(=O)COc1coc(CN2CCN(C(=O)c3ccco3)CC2)cc1=O -8.4% [at 0.046 µM, 100% = signal doubled over neutral wells]
CCn1ncc2c1C(=O)NC1c3ccccc3C(=O)N21 (stereo not given) -17.7% [at 0.0016 µM, 100% = signal doubled over neutral wells]
c1ccc2nc3c(nc2c1)c1ccccc1n3CCN1CCOCC1 -14.9% [at 0.005 µM, 100% = signal doubled over neutral wells]
CC(=O)Nc1nc(C)nc(-c2ccccc2OC(C)=O)n1 -19.4% [at 0.046 µM, 100% = signal doubled over neutral wells]
O=c1c2ccccc2nc(-c2ccco2)n1/N=C/c1ccco1 -20.6% [at 0.0016 µM, 100% = signal doubled over neutral wells]
O=c1c2ccccc2nc(-c2ccco2)n1Cc1ccccc1 -18.2% [at 0.046 µM, 100% = signal doubled over neutral wells]
CSc1ncccc1C(=O)NCCc1ccccc1F 23.1% [at 3.8 µM, 100% = signal doubled over neutral wells]
COCCOc1ccc(C(F)(F)F)cc1NC(=O)c1ccccc1F -23.9% [at 3.8 µM, 100% = signal doubled over neutral wells]
O=C(NCCCNc1ccnc2cc(Cl)ccc12)c1ccccc1F -28.3%
O=S(=O)(c1cccs1)N1CN(C2CCCCC2)c2nc3ccccc3nc21 -12.2%
Cc1ccc(S(=O)(=O)N(CC(=O)Nc2ccc(C)cc2C)C(=O)N2CCN(C)CC2)cc1 42% [at 0.046 µM, 100% = signal doubled over neutral wells]
Cc1ccc(OCC(=O)NNC(=O)CCC(=O)Nc2ccc(C)cc2C)cc1 -27.6% [at 3.8 µM, 100% = signal doubled over neutral wells]
CC(=O)N1CCN(C(=O)COC(=O)c2ccc(S(C)(=O)=O)cc2)CC1 25.9%
CCSc1nnc(NC(=O)c2csc(C)c2)s1 -21.3% [at 0.0016 µM, 100% = signal doubled over neutral wells]
CCC(=O)Nc1nnc(Sc2ccc(N(C)C)cc2)s1 -22.3% [at 0.046 µM, 100% = signal doubled over neutral wells]
CCC(CC)NC(=O)CN1CCN(S(=O)(=O)c2cccs2)CC1 -15.7% [at 3.8 µM, 100% = signal doubled over neutral wells]
Cc1nnc2c(NCCC(C)C)nc3ccccc3n12 -15%
CC1(C)Cc2c(cnn2-c2ccccc2)C(NC(=O)CCN2CCCC2=O)C1 (stereo not given) -18.4%
Cc1ccc(-n2ncc3c2CC(C)(C)CC3NC(=O)CCCN2CCCC2=O)cc1 (stereo not given) -26.8% [at 0.046 µM, 100% = signal doubled over neutral wells]
CCn1nc(NC(=O)c2ccco2)c2cc3ccccc3nc21 61.7% [at 11 µM, 100% = signal doubled over neutral wells]
CCCn1nc(NC(=O)c2ccco2)c2cc3ccccc3nc21 -15.7% [at 0.0016 µM, 100% = signal doubled over neutral wells]
CCOc1ccc(CCNC(=O)CCNC(=O)c2ccco2)cc1OCC 12.9% [at 3.8 µM, 100% = signal doubled over neutral wells]
CC1(C)CC(=O)C(C=NC2CC(C)(C)NC(C)(C)C2)=C(O)C1 -17.1% [at 0.005 µM, 100% = signal doubled over neutral wells]
CCSc1nnc(-c2cccnc2)n1-c1ccc(C)c(Cl)c1 -13.6% [at 0.0016 µM, 100% = signal doubled over neutral wells]
CN(c1ccc(C(=O)N2CCN(Cc3ccccc3)CC2)cc1)S(=O)(=O)c1ccccc1 -44.5%
O=C(CN1C(=O)CCC1=O)Nc1cccc2c1C(=O)NC2=O -14.9% [at 1.2 µM, 100% = signal doubled over neutral wells]
N=c1n(CCN2CCCCC2)c2ccccc2n1CC(O)COc1ccccc1 (stereo not given) -22.3% [at 1.2 µM, 100% = signal doubled over neutral wells]
CN(Cc1ccc(OCC(O)CN(C)Cc2ccccc2)cc1)Cc1nccn1C (stereo not given) -10.6% [at 0.0016 µM, 100% = signal doubled over neutral wells]
O=C(NNC1CCN(Cc2ccccc2)CC1)c1ccccc1 -25% [at 3.8 µM, 100% = signal doubled over neutral wells]
Cc1cccc2[nH]c3c(N4CC=C(c5ccc(F)cc5)CC4)ncnc3c12 18.7% [at 1.2 µM, 100% = signal doubled over neutral wells]
FC(F)(F)c1cc(-c2ccccc2)nc(-n2cc(Cl)cn2)n1 -21.3% [at 0.015 µM, 100% = signal doubled over neutral wells]
CCN(C[C@H]1N[C@@](CC)(C(=O)OC)[C@H]2C(=O)N(C)C(=O)[C@@H]12)S(=O)(=O)c1ccc(OC)cc1 -12.8% [at 0.42 µM, 100% = signal doubled over neutral wells]
COc1ccc(F)cc1C(=O)C1CCCN(C(=O)c2ccc(C(C)=O)s2)C1 (stereo not given) -19.8%
COc1ccc(C(=O)C2CCCN(Cc3cccn3-c3nccs3)C2)cc1OC (stereo not given) -15.9% [at 0.005 µM, 100% = signal doubled over neutral wells]
CCOC(=O)c1[nH]cnc1C(=O)NC(C)C -21.9% [at 0.135 µM, 100% = signal doubled over neutral wells]
CC(C)C[C@H](NC(=O)c1nc[nH]c1C(=O)NC1CCN(C(=O)OC(C)(C)C)CC1)C(=O)OC(C)(C)C 60.6%
CN1C(=O)NC(c2ccc(O)cc2)C2=C1CN(c1ccccc1)C2=O (stereo not given) -22.4% [at 3.8 µM, 100% = signal doubled over neutral wells]
CC(C)c1c(C(=O)N/N=C/c2cccc3ccccc23)nnn1-c1nonc1N -43.8%
O=C(COc1ccccc1Cl)NNC(=O)c1ccc2nc[nH]c2c1 15.8% [at 1.2 µM, 100% = signal doubled over neutral wells]
COC(=O)C[C@@H]1OC[C@H](C(C)C)N1S(=O)(=O)c1ccc(C)cc1 -15.5%
O=C(COC(=O)c1ncc(Cl)c(Cl)c1Cl)NC1CCS(=O)(=O)C1 (stereo not given) -18.3%
